Results as given in PubChem BioAssay (NCATS).
Records with an inconclusive call do not appear. Activity calls are given as the source filed them. Calls come from the whole dose curve; as a rule, active = well fitted inhibition curve with a large enough effect; inconclusive = small, poorly fitted or top-dose-only effect; inactive = flat fitted curve, though single readings scatter.

assay: Drug repurposing screens with cells derived from glioblastoma tumor samples (AID 1345199); details: GBM patient neurospheres viability, ATP luminescence, 48 h; at 45.9 µM (top of the series); tumour line D; note: nearly all actives have a fitted effect of over 40% in size
Method in brief: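 Primary testing used CD133+ neurospheres from four GBM patients, seven concentrations, 48 h exposure and ATP-based viability; confirmation added three slower-growing patient lines.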
% is set by controls: 0 for no effect and ±100 for the full control effect.

Row | Structure (SMILES) | activity, negative = cell killing
1 | CC1=C(/C=C/C(C)=C/C=C/C(C)=C/CO)C(C)(C)CCC1 | -16.1% (inactive)
2 | O=S(=O)(O)O | -20.1% (inactive)
3 | C=CCSSSCC=C | -21.3% (inactive)
4 | N[C@H](C(=O)O)[C@@H]1CC(Cl)=NO1 | -29.2% (inactive)
5 | CCCCC(=O)O[C@]1(C(=O)CO)[C@H](C)C[C@H]2[C@@H]3CCC4=CC(=O)C=C[C@]4(C)[C@@]3(F)[C@@H](O)C[C@@]21C | -22.7% (inactive)
6 | O=S(=O)(O)c1ccc2c(N=Nc3ccc(S(=O)(=O)O)c4ccccc34)c(O)c(S(=O)(=O)O)cc2c1 | -24.2% (inactive)
7 | CCCCC(=O)N(Cc1ccc(-c2ccccc2-c2nn[nH]n2)cc1)[C@@H](C(=O)O)C(C)C | -14.3% (inactive)
8 | COc1ccc(C[C@@H](C)NC[C@H](O)c2ccc(O)c(NC=O)c2)cc1 | 5.61% (inactive)
9 | C/C1=C2N=C(/C=C3N=C(/C(C)=C4\[N-][C@@](C)([C@@H]5N=C1[C@](C)(CCC(=O)NCC(C)OP(=O)(O)O[C@H]1[C@@H](O)[C@@H](n6cnc7cc(C)c(C)cc76)O[C@@H]1CO)[C@H]5CC(N)=O)[C@@](C)(CC(N)=O)[C@@H]4CCC(N)=O)[C@@](C)(CC(N)=O)[C@@H]\3CCC(N)=O)C(C)(C)[C@@H]/2CCC(N)=O.CC(=O)O.[Co] (stereo partly specified) | -26.7% (inactive)
10 | CC1=C(/C=C/C(C)=C/C=C/C(C)=C/C=C/C=C(C)/C=C/C=C(C)/C=C/C2=C(C)C(=O)CCC2(C)C)C(C)(C)CCC1=O | 9.62% (inactive)
11 | CC(NNC(=O)c1ccccc1)c1ccccc1 (stereo unspecified) | -19.2% (inactive)
